Measured values as given in the supplement of paper PMC11732987, “Enantioselective OTUD7B fragment discovery through chemoproteomics screening and high-throughput optimisation” (Communications Chemistry, 2025).

Experiments:
Experiment in all cases: log2 ratio of Biotin-Ahx-Ub-VS probe labelling (fragment/DMSO); higher = less target engagement (more negative = stronger competition), active = hit call of the paper (q ≤ 0.05, log2 ratio ≤ -1)
Details in all cases: compound concentration: 200 uM; treatment time: 3 h
USP9X = USP9X (UniProt Q93008)
USP9X, sequence (Q93008 whole entry, the tested form may be a part): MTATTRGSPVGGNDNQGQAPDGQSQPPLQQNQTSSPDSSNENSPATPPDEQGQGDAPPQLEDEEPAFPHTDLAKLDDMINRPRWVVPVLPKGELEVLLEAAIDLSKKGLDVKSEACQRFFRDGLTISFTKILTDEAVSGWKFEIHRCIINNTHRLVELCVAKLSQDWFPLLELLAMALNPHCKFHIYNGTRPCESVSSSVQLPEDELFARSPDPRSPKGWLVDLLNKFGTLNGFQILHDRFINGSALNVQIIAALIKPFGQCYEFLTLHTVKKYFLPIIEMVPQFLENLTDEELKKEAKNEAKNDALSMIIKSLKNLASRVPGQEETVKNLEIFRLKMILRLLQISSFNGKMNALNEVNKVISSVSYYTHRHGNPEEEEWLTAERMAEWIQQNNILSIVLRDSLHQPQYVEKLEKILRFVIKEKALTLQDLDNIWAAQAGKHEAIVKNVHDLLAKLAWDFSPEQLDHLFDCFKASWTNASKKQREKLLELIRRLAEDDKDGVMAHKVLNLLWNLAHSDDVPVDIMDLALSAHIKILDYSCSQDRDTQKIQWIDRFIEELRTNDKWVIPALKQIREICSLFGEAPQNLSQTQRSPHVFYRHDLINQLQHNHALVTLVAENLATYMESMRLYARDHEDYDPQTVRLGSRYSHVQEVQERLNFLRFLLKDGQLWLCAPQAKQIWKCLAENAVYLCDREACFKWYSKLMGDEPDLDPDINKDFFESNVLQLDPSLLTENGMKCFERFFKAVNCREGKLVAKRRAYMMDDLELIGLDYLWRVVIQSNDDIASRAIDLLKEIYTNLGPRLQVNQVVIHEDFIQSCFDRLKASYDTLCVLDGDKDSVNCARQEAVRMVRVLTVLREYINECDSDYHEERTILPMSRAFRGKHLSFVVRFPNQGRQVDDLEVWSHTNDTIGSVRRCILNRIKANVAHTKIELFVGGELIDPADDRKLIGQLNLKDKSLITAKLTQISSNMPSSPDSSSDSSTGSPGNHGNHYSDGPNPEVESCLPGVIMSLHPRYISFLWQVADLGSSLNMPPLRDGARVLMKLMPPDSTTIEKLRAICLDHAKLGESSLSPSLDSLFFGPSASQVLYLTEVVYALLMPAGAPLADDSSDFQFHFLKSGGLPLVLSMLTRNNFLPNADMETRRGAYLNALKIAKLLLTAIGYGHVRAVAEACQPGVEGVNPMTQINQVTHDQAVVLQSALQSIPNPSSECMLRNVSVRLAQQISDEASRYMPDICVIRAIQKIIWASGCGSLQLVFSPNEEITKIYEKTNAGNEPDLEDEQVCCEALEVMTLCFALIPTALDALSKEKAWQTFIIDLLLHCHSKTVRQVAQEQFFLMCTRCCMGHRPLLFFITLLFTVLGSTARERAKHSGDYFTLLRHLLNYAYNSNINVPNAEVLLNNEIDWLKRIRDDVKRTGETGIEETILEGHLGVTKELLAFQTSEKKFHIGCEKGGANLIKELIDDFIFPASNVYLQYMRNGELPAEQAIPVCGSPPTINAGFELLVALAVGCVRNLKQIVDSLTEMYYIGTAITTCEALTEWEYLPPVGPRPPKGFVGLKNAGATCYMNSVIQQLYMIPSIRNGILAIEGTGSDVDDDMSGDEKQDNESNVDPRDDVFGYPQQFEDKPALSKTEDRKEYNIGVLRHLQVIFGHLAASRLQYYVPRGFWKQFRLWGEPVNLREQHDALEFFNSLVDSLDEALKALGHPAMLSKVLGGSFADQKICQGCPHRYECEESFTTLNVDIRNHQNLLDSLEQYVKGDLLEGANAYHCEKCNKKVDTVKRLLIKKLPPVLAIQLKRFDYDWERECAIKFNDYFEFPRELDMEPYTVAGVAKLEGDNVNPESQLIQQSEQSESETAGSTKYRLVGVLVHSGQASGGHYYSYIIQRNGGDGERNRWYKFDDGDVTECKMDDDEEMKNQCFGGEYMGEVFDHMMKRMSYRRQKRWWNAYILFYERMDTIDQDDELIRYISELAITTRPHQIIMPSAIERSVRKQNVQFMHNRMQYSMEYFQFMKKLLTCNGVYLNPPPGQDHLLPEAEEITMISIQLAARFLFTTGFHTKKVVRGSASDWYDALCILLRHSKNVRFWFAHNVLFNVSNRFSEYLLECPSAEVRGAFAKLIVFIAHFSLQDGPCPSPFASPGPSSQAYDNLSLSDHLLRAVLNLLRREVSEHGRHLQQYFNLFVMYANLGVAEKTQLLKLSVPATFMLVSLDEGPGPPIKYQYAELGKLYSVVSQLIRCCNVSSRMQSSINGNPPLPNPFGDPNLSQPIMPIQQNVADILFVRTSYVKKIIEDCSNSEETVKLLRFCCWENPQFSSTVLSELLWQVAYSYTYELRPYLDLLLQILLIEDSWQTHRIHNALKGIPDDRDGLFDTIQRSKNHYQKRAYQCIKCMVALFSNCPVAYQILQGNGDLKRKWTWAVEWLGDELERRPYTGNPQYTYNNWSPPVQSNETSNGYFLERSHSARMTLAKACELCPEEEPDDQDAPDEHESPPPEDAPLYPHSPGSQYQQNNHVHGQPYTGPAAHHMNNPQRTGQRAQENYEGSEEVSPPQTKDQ
Procedure, shortened: (§1)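 HEK293T lysate (495 µg per sample, in Tris/CHAPS/IGEPAL buffer with protease inhibitors) was exposed in triplicate for 3 h to fragment at 200 µM or to vehicle, then to Biotin-Ahx-Ub-VS at 0.5 µM final for 1 h. Labelled DUBs were enriched on NeutrAvidin, digested with LysC and trypsin, and analysed by diaPASEF LC-MS/MS. Spectronaut label-free quantities were normalised to the global median, and values are average log2 ratios of fragment over vehicle from an unpaired t-test. Only proteins with ≥2 unique peptides were used.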

UniProt O00487 = biological target: UniProt O00487
UniProt O00487, sequence (O00487 whole entry): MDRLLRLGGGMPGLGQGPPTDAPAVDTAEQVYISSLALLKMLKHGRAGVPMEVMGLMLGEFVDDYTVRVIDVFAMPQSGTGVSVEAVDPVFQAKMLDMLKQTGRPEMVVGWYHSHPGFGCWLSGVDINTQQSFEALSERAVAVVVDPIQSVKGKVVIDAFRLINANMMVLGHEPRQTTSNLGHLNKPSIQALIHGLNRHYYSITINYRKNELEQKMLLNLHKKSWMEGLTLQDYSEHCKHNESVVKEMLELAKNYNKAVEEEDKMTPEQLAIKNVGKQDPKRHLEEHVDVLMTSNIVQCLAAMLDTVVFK
Procedure, shortened: as §1

UniProt O00507 = biological target: UniProt O00507
Procedure, shortened: as §1

UniProt P51784 = biological target: UniProt P51784
UniProt P51784, sequence (P51784 whole entry): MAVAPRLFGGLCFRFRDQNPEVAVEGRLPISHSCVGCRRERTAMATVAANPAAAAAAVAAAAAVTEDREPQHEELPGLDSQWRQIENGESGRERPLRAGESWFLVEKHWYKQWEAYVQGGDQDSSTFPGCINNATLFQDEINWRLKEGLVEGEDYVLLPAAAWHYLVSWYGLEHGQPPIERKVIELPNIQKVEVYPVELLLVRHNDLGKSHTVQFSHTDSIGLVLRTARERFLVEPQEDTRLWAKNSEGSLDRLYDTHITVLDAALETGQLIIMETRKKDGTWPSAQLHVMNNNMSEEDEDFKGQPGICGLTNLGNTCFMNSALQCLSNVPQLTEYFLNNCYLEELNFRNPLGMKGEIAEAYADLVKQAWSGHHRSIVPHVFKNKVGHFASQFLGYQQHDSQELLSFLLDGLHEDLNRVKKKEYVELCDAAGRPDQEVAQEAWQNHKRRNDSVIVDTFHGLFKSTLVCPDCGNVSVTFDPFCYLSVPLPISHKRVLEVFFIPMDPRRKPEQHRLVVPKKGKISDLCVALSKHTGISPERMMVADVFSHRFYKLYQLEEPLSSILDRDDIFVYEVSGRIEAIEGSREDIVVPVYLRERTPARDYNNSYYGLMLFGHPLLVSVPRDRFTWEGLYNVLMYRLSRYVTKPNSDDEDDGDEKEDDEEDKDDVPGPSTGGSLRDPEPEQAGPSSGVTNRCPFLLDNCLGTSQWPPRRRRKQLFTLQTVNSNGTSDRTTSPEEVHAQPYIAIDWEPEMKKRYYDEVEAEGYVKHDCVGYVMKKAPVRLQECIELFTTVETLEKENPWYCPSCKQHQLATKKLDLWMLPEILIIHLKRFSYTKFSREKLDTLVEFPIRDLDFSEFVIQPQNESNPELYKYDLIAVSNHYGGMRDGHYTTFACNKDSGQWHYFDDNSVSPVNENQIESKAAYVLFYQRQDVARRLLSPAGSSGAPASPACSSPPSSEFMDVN
Procedure, shortened: as §1

UniProt Q5T2D3 = biological target: T1, UniProt Q5T2D3
T1 sequence (whole entry): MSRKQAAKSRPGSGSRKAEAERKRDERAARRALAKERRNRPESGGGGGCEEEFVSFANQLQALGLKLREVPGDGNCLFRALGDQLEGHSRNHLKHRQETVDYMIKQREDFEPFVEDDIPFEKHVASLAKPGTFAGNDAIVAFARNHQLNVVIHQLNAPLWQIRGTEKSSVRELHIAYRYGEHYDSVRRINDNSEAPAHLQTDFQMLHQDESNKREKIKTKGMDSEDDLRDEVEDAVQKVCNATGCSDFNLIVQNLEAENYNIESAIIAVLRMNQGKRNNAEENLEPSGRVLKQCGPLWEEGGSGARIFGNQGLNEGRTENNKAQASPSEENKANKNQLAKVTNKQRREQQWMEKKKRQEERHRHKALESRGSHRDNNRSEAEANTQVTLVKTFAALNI
Procedure, shortened: as §1

UniProt Q8TE49 = biological target: T2, UniProt Q8TE49
T2 sequence (whole entry): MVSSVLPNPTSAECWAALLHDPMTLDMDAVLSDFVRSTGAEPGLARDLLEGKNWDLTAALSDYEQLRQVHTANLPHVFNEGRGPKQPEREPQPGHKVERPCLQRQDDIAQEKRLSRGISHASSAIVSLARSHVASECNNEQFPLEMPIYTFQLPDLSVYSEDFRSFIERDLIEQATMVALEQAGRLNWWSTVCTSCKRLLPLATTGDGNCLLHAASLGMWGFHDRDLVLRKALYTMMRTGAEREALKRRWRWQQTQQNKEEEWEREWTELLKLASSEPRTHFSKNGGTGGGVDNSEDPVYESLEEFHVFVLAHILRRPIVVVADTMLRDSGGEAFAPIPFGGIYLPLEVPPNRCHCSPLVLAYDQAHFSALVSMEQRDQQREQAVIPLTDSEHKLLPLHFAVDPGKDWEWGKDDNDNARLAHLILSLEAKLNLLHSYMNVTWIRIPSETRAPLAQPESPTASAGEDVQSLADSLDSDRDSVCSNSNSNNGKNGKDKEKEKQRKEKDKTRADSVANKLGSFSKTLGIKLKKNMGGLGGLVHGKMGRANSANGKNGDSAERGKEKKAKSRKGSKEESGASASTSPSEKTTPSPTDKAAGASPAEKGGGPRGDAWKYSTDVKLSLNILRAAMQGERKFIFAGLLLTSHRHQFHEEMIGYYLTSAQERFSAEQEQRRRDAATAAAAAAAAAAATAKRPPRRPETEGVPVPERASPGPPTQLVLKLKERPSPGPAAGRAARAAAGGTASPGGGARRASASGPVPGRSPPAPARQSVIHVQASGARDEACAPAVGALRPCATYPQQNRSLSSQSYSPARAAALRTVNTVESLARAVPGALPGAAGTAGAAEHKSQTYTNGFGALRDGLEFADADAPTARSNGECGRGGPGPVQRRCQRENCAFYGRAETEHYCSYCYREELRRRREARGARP
Procedure, shortened: as §1

UniProt Q9P2H5 = biological target: T3, UniProt Q9P2H5
T3 sequence (whole entry): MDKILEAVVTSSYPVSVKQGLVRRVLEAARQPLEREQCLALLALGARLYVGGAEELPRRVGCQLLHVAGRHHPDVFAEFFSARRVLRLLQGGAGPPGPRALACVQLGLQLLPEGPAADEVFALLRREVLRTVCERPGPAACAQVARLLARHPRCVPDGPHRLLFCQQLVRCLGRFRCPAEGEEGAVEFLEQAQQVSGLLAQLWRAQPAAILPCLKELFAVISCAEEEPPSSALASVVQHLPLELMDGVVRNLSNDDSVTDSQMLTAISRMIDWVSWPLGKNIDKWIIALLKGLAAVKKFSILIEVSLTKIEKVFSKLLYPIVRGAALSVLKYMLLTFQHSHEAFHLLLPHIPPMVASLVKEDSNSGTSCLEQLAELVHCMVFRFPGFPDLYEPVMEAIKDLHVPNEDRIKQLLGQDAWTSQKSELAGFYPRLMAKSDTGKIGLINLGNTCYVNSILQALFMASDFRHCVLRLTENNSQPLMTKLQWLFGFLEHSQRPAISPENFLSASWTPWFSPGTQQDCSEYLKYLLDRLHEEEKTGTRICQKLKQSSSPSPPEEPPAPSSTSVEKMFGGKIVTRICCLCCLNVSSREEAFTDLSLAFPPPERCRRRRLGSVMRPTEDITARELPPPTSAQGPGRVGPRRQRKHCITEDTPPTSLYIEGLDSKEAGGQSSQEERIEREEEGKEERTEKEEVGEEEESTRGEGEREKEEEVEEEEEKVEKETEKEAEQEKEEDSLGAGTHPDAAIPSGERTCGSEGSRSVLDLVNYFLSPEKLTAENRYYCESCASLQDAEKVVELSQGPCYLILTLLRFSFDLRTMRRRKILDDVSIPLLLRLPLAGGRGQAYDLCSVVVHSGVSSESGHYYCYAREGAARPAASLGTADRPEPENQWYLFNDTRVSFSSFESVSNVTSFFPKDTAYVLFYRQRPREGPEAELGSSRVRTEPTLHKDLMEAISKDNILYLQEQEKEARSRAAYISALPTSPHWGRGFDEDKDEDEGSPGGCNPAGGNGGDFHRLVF
Procedure, shortened: as §1

UniProt Q9UGI0 = biological target: T4, UniProt Q9UGI0
T4 sequence (whole entry): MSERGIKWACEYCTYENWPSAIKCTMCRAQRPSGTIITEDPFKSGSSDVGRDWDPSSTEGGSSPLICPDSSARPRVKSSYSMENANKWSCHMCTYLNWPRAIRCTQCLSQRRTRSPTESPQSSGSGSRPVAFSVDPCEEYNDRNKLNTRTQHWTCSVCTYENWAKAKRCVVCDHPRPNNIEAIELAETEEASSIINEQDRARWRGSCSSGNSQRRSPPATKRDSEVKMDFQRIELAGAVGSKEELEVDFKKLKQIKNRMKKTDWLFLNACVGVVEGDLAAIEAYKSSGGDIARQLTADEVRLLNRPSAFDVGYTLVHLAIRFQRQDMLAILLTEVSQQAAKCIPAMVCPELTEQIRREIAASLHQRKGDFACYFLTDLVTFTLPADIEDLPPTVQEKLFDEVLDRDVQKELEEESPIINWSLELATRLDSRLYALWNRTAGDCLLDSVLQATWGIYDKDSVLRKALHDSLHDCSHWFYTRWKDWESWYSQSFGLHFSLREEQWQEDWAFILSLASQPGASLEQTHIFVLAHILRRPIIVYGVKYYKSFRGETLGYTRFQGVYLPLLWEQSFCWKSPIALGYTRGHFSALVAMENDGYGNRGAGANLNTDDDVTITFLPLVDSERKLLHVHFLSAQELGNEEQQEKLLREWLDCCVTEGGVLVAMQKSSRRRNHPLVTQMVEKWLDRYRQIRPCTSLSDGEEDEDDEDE
Procedure, shortened: as §1

YOD1 = biological target: T5, YOD1 (UniProt Q5VVQ6)
T5 sequence (whole entry): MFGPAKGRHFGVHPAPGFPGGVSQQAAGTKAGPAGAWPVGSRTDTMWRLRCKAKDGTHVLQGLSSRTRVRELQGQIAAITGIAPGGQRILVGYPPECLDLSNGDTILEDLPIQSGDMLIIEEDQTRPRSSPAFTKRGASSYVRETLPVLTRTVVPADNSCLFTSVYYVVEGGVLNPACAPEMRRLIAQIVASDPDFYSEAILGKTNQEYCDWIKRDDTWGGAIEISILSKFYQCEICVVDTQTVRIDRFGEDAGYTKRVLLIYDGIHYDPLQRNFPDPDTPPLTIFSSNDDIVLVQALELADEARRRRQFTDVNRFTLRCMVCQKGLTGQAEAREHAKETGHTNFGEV
Procedure, shortened: as §1

Measured: log2 ratio of Biotin-Ahx-Ub-VS probe labelling

CCC(NC(=O)CCl)c1ccc(Cl)cc1 (centres undefined)
inactive: USP9X -0.112 | UniProt O00487 0.0429 | UniProt O00507 0.32 | UniProt P51784 0.0791 | UniProt Q5T2D3 -0.182 | UniProt Q8TE49 -0.735 | UniProt Q9P2H5 -0.319 | UniProt Q9UGI0 -0.279 | YOD1 0.188
